Screening results: PubChem BioAssay, National Center for Advancing Translational Sciences (NCATS)
Hits are enriched below; roughly 20% of the tested compounds scored in any of these assays.
HCMV inh: blocks human cytomegalovirus replication; HFF cells, HCMV-luciferase reporter, 72 h; active compounds read low; hit rate 4.5% among 410,000; activity change, negative = inhibition, % at 57.5 µM; AID 1259415; in the data active = activity change below about -60%; inconclusive = no clear call, values can overlap the other calls; inactive = above about -39%; also: % is scaled to controls: 0 for no effect and ±100 for the full control effect
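Screen run at 2 compound doses on HFFs infected with reporter HCMV, MOI 1 PFU/cell. Luciferase activity from cell lysates at 72 h post infection gave inhibition relative to buffer-only and Salinomycin wells.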
Shiga toxin inh: Shiga toxin inhibition; Vero cells, Shiga toxin protein synthesis inhibition reporter; inhibition, % at 38.7 µM; hit rate 9.2% among 290,000; AID 2315; in the data active = inhibition mostly above about 28%, no sharp cut-off; inactive = mostly below about 43%; also: 0% is about no effect
Pf growth 96h: inhibits malaria parasite growth, 96 h | hit rate 6.9% among 320,000 | Potency, µM (top dose mostly 28.7 µM), for inactives: at the highest dose activity change, negative = inhibition, most hits filed as inhibitors | P. falciparum luciferase reporter growth, 96 h | AID 504834; also: potency is read from the fitted curve at half-maximal effect; % is scaled to controls: 0 for no effect and ±100 for the full control effect
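96 h incubation, 37 C, 5% CO2, of luciferase-reporter P. falciparum-infected RBCs (2% hematocrit, 0.05% parasitemia final) with test compounds; endpoint luminescence.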
Cycloheximide cs: counter-screen for Shiga toxin inhibitors: cycloheximide protein synthesis inhibition; cell reporter, cycloheximide protein synthesis inhibition counterscreen; max response, %; hit rate 12% among 300,000; in the data active = max response mostly above about 13%, no sharp cut-off; inactive = mostly below about 14%; also: read at 38.3 µM for the half of the compounds with a filed dose; 0% is about no effect
Pf growth 48h: P. falciparum growth inhibition at 48 hours (one generation). P. falciparum luciferase growth in erythrocytes, 48 h. Potency, µM (doses to about 28.7 µM), inactives show at the highest dose activity change, negative = inhibition, actives largely listed as inhibitors. hit rate 5.9% among 310,000. AID 504832; also: potency is read from the fitted curve at half-maximal effect; % is scaled to controls: 0 for no effect and ±100 for the full control effect
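First compound was added to culture medium, then infected red cells at 0.1% parasitemia and 2% hematocrit (final). After incubation at 37 C under 5% CO2, luciferase detection reagent was dispensed and light output recorded.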
* marks the source's active call; other numbers are inactive results; u = inconclusive; x = no result given; + = active, no number. Unless noted, calls follow the shape of the dose curve; as a rule, active = well fitted inhibition curve with a large enough effect; inconclusive = small, poorly fitted or top-dose-only effect, or another doubt; inactive = no such curve, though single readings can be large or run the other way.

SMILES | HCMV inh | Shiga toxin inh | Pf growth 96h | Cycloheximide cs | Pf growth 48h
O=C(OCC1CCCO1)c1ccc2c(c1)N(Cc1ccccc1F)C(=O)c1ccccc1S2(=O)=O (centres undefined) | -11.3 | x | x | x | x
CC(C)(C)NC(=O)Nc1cccc(Cl)c1Cl | u | 5.5 | u | -1.9 | 0.8%
CCOC(=O)C1CCN(C(=O)COC(=O)c2cccc(F)c2)CC1 | -26.9 | 72.2* | 9.1% | 21.9* | u
C/C(=N/NC(=O)CSCc1ccc(Cl)cc1)c1cccc(NC(=O)c2ccccc2)c1 | u | 1.1 | 28.3% | 8.4 | x
CCOc1ccc(CCNC(=O)CN2CCN(Cc3ccc(Cl)cc3)C2=O)cc1OCC | -12.2 | x | x | x | x
CCc1nn(CC(=O)NCCCN2CCOCC2)c(=O)c2cc3cc(F)ccc3n12 | + | -11.5 | u | -3.0 | -2.6%
O=C(O)c1ccc(-c2nc(-c3ccc(Cl)c(Cl)c3)cs2)cc1 | x | 140.6* | 0.0% | 36.6* | 40.3%
COc1ccc2c(c1)c(C(C)=O)c(C)n2C | u | -18.7 | 24.2% | -1.3 | 1.9%
O=C(c1ccc(CS(=O)c2ccccc2Cl)o1)N1CCCCCC1 (centres undefined) | 1.6 | 36.0 | -23.7% | 7.5 | -2.8%
Cc1cc(C)cc(NC(=O)CCS(=O)(=O)c2ccc3nc(C)sc3c2)c1 | -28.0 | x | x | x | x
CCOc1ccc(CNC(=O)C2CCN(S(=O)(=O)c3ccc4c(ccn4C)c3)CC2)cc1 | -2.5 | x | x | x | x
Cc1cc(C(=O)CSc2nnc(-c3ccccc3)n2-c2ccccc2)c(C)n1-c1ncn[nH]1 | 18.2 | 7.9 | u | -2.3 | x
C=CC[C@H](CC(=O)OC(C)(C)C)C(=O)OC[C@H]1CCCN1C(=O)[C@@H](CC=C)CC(=O)N(CCO)Cc1ccccc1 | 0.3 | x | x | x | x
COc1ccc(OC)c(S(=O)(=O)N2CCC(C(=O)Nc3cccc(C)c3)CC2)c1 | -61.1* | -3.3 | u | 7.8 | x
CCOC(=O)CC1COCCN1C(=O)c1cc(COc2ccc(F)cc2Cl)on1 (centres undefined) | 22.0 | 60.8* | u | 39.1* | u
CCN(C(=O)COC(=O)c1[nH]c(=O)[nH]c(=O)c1N)c1ccccc1 | -29.1 | -3.8 | 15.9% | -3.4 | 11.6%
O=c1oc(CCCO)cc2ccc(C#CC3(O)CCCCC3)cc12 | -3.5 | x | u | x | 41.8%
O=C(c1cccs1)N1CCN(c2ccc(Cl)cc2)CC1 | 20.0 | 19.8 | 51.8% | 22.2* | 1.1%
N#Cc1ccsc1NC(=O)COC(=O)c1ccc(Br)o1 | -0.1 | x | x | x | x
COc1ccc(OC)c(Nc2nc(-c3sc(NC(=O)C(C)(C)C)nc3C)cs2)c1 | u | -7.8 | 3.29µM* | 1.8 | 9.28µM*
Cc1ccccc1-c1cnn(-c2cccc([N+](=O)[O-])c2)c1N | -17.1 | 38.8 | 21.8% | 25.7* | 33.4%
O=C(Nc1nnc(-c2ccc3c(c2)CCCC3)o1)c1ccccc1Cl | 32.5 | 4.7 | u | -1.8 | x
CCCNS(=O)(=O)c1ccc2nc(NC(=O)c3ccc(F)cc3)sc2c1 | -12.1 | x | x | x | x
CCc1cccc(NC(=O)Cn2c(=O)n(-c3ccccc3C)c(=O)c3c2c2cc(C)ccc2n3C)c1 | -11.0 | x | x | x | x
CC(NC(=O)CNC(=O)C1CCCCC1)c1ccc(S(N)(=O)=O)cc1 (centres undefined) | -28.3 | -14.5 | 23.0% | 0.9 | 25.6%
SMILES | HCMV inh | Shiga toxin inh | Pf growth 96h | Cycloheximide cs | Pf growth 48h
Cc1noc(C)c1COc1ccc(C(=O)Nc2ccccn2)cc1 | 22.2 | 89.2* | u | 43.9* | 12.1%
CCOc1ccc(S(=O)(=O)N(CC)CC(=O)NCc2ccncc2)cc1 | -27.8 | -8.6 | -25.5% | 1.4 | -11.8%
CC(=O)N1c2ccc(S(=O)(=O)N(C)Cc3ccccc3)cc2CC1C (centres undefined) | 4.1 | 15.1 | u | 0.5 | -0.8%
CN1CCC(C(=O)C(=O)O)C1=O (centres undefined) | 18.1 | x | x | x | x
Cc1ccc(NC(=O)Cn2c(=O)n(CCCCCC(=O)NCc3ccc(F)cc3)c(=O)c3sccc32)cc1C | 2.8 | x | x | x | x
Cc1csc(NC(=O)c2oc3ccccc3c2C)n1 | 88.2 | x | 13.9% | x | 55.7%
CCCCNC(=O)c1ccc2c(c1)ncn2C1CCCC1 | -9.5 | 65.4 | u | 33.7* | x
COc1ccc(-c2nnn(CC(=O)c3ccc4c(c3)OCCO4)n2)cc1OC | 0.8 | 36.1 | 28.7% | 16.1* | 16.3%
CCCCNCCCOc1ccc(C)cc1Br | 6.5 | 16.0 | 2.33µM* | 1.6 | u
COc1cc2c(cc1OC)CN(C(=O)C1CCC(=O)N(CCCN3CCOCC3)C1)CC2 (centres undefined) | 10.7 | -1.6 | -1.9% | 15.1 | -3.2%
O=C(NCCOc1ccccc1)C(=O)NCC1CCCO1 (centres undefined) | 26.5 | 36.9* | 23.0% | 11.6* | 54.0%
CCn1ccc2cc(S(=O)(=O)N3CCCN(C(=O)Nc4ccc(C)cc4)CC3)ccc21 | -0.6 | x | x | x | x
Cc1cnc(NC(=O)c2ccncc2)s1 | 6.8 | 36.1* | 0.0% | 17.5* | 22.8%
CC(=O)OCC(=O)[C@@]1(O)[C@H](OC(C)=O)C[C@H]2[C@@H]3CCC4=CC(=O)C=C[C@]4(C)[C@@]3(F)[C@@H](O)C[C@@]21C | x | 11.6 | x | -3.5 | x
c1ccc(CCn2cnc3ccccc32)cc1 | -12.1 | 24.5 | 83.6% | 29.3* | 24.5%
Oc1c(Br)cc(C=Nc2ccc3nc(-c4ccccc4)[nH]c3c2)c(O)c1Br | 86.5 | 75.0* | 16.8% | 51.9* | u
CC(C)(CNC(=S)NCCc1ccccc1)CNC(=S)NCCc1ccccc1 | -93.4* | -2.7 | u | -0.7 | 13.1µM*
CC(=O)Nc1cccc(NC(=O)c2cccc(S(=O)(=O)N3CCN(Cc4ccccc4)CC3)c2)c1 | -14.2 | x | 10.4µM* | x | 10.4µM*
COc1ccc(Cc2nnc(SCC(=O)NCc3ccco3)o2)cc1 | -20.6 | -10.5 | x | -1.7 | -7.5%
O=c1c2ccccc2nc(/C=C/c2ccc(O)c(O)c2)n1-c1ccccc1 | 77.7 | 9.6 | -22.0% | 7.2 | u
CC(=O)Nc1ccc(NC(=O)C2CCN(C(=O)NC3CCCCC3)CC2)cc1 | -14.7 | 10.7 | 5.22µM* | -4.9 | -3.2%
COc1cccc(NC(=O)CSc2nnc(-c3cc(C)n(-c4ccccc4)c3C)o2)c1 | x | 101.2* | 10.4µM* | 48.3* | 171.0%
CC1CCCCN1CCNC(=O)CCc1nnc2n(Cc3ccccc3)c(=O)c3ccccc3n12 (centres undefined) | -6.2 | 5.4 | u | -1.4 | u
COc1cccc(/C=C2\SC(=S)N(CCCC(=O)N3CCCC3)C2=O)c1 | -112.2* | 2.4 | 4.15µM* | 3.2 | 13.1µM*
COc1ccc(CCNc2cc(N3CCN(C(=O)c4ccc(C)cc4)CC3)ccc2[N+](=O)[O-])cc1OC | x | -8.8 | u | 1.5 | u
SMILES | HCMV inh | Shiga toxin inh | Pf growth 96h | Cycloheximide cs | Pf growth 48h
CCCCC(=O)N1CCCC(c2nc3c(nnn3Cc3cc(C)ccc3C)c(=O)[nH]2)C1 (centres undefined) | -5.9 | -14.5 | u | -1.1 | 8.28µM*
Cn1c(SCC(=O)NCCN2C(=O)CSC2=O)nnc1-c1ccccc1 | 15.9 | -5.5 | -4.5% | -2.8 | 42.9%
O=C1CCc2cc(NS(=O)(=O)c3ccc([N+](=O)[O-])cc3)cc3c2N1CCC3 | 9.2 | x | -13.3% | x | u
CC1CCCCC1NC(=O)c1cccc(S(=O)(=O)N2CCN(Cc3ccccc3)CC2)c1 (centres undefined) | -23.4 | x | 14.7µM* | x | 16.5µM*
Fc1ccc(CN2CCN(c3ccc(Cl)cc3)CC2)cc1 | -33.7 | 18.2 | -22.8% | 12.9 | 4.6%
Nc1nc2c(s1)CCc1c-2cnn1-c1ccccc1 | x | 150.9* | -13.5% | 46.0* | -6.9%
